This note sets out measurements from PubChem BioAssay (NCI).

About 83,000 compounds went through this panel and 20% of them were active in at least one assay; those are over-represented in the sample as a whole.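 Values shown are percent growth following 48 h exposure of cells in 96-well plates to a single concentration of compound; below 10 was considered active.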 The source made the active and inactive calls.

This test relates to NCI-H322M lung. Description: NCI-60 one-dose screen, 48 h (100 = growth as untreated, 0 = no growth, -100 = all killed). The following applies: 10 µM unless noted.
As to `Cc1ccc(C(=O)NCCCNc2nccc(-n3ccc4cccnc43)n2)cc1`, the growth was 91.6% (inactive). The result for `N/C(=N\C(N)=N\c1nc2ccccc2s1)c1ccncc1` reads 96% (inactive); that for `COC(=O)c1nc(-c2ccccc2)oc1S(=O)(=O)N1CCN(c2cccc(Cl)c2)CC1`, 86.7% (inactive); that for `CCCCCCCCC(C)OC(=O)c1nn(C(C)=O)c2ccccc12` (stereo not given), 102% (inactive). Turning to `Cc1ccc(N2CCN(C(C)C(N)=O)CC2)cc1` (stereo not given), the growth is 116% (inactive). Under `COc1ccc(S(=O)(=O)NCCCNc2nccc(-c3c(-c4cccc([N+](=O)[O-])c4)nc4sccn34)n2)cc1` stands 67.6% (inactive). Under `COc1ccc(-n2c(=S)sc3c(Cl)nc(C)nc32)c(OC)c1` stands 61.9% (inactive); under `N[C@@H]1CCN(C(=O)c2cc3cc(Cl)c(F)c(F)c3[nH]2)C1`, 87.1% (inactive). As for `C=C[C@@H]1C[C@@H]2Cc3cc(F)ccc3N1O2`, the growth is 137% (inactive). For `CCCCN(CCCC)C(=O)CC`, the growth was 117% (inactive). Under `CC12CCC3C4(C)COC(c5ccco5)OC4CCC3(C)C1CC(C1=CCOC1=O)O2` (stereo not given) stands 98.9% (inactive).

On to `CCCCN(CCCC)C(=N)c1ccnc2ccccc12`, for which the growth was 110% (inactive). For `C=C1C(=O)O[C@H]2[C@H]1CC/C(Cn1cc(CNC(=O)c3cc4ccccc4[nH]3)nn1)=C\CC[C@@]1(C)O[C@@H]21`, the growth is 94.7% (inactive). On to `NC(=O)CCCN1C/C(=C\c2ccccc2)C(=O)c2ccccc21`, for which the growth was 88.2% (inactive). Consider `COc1cc(/C=C/C(=O)N2CCN(C(=O)/C=C/c3cc(OC)c(OC)c(OC)c3)CC2)cc(OC)c1OC`, for which the growth is 113% (inactive).

Regarding `COc1ccc(Nc2ncccc2C(=O)NCc2cn(Cc3cccc(Oc4ccccc4)c3)nn2)cc1`, the growth is 46.1% (inactive). Under `c1ccc(-c2nnc(-c3ccccn3)s2)nc1` stands 117% (inactive); under `C=C1CCC2C(C)(CO)C(O)CCC2(C)C1CC(NCc1ccccc1)C1=CCOC1=O` (stereo not given), 103% (inactive). Under `CCCCCCCCCCCC(=O)NCCC[N+](C)(C)CC(=O)[O-]` stands 96.6% (inactive). Under `CC(C)CSc1nc(NN)c(C#N)c(-c2ccc(F)cc2)n1` stands 74.9% (inactive); under `O=c1[nH]c(-c2ccccc2)nc(CN2CCCCC2)c1O`, 136% (inactive); under `Cc1ccc(S(=O)(=O)Nc2c(Br)cc(Br)cc2C(N)=O)cc1`, 88.4% (inactive). With `Nc1nc(-c2ccccc2)c(CCCOc2ccc(NC(=O)CBr)cc2)c(=O)[nH]1`, the growth was 135% (inactive). `Nc1cccc(-c2nc3sccn3c2-c2ccnc(NCCNS(=O)(=O)c3ccc(C(F)(F)F)cc3)n2)c1`: the growth was 42.4% (inactive). The result for `Cc1ccc(-c2nc(C#N)c(S(=O)(=O)n3nc(-c4ccccc4)cc3N)o2)cc1` reads 97.3% (inactive).
